Source: PubChem (The Scripps Research Institute Molecular Screening Center)
An excerpt weighted towards active compounds, which were near 2.4% of everything screened.
CHO-K1 Ca ag: counter-screen for M1 agonists: effect in parental CHO-K1 cells; actives 0.48% (n = 360,000); Fluo-8 calcium fluorescence; scaled to maximal ATP response, vehicle zero; activation, % at 3 µM; in the data active = activation above about 15%;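 note: untransfected CHO-K1 host cells lacking M1 receptor as counterscreen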
M1 ag: agonists of human M1 muscarinic receptor. P11229. CHO-K1 hM1, Fluo-8 calcium fluorescence, agonist mode; 0% DMSO, 100% acetylcholine EC100. activation, % at 3 µM. actives 0.33% (n = 360,000);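 active = activation above the run's mean compound activation plus 3 SD, cut at about 16% in these data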;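 note: peak over basal fluorescence ratio within a 140 s kinetic read after compound addition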
Target sequence (P11229 whole entry, looked up): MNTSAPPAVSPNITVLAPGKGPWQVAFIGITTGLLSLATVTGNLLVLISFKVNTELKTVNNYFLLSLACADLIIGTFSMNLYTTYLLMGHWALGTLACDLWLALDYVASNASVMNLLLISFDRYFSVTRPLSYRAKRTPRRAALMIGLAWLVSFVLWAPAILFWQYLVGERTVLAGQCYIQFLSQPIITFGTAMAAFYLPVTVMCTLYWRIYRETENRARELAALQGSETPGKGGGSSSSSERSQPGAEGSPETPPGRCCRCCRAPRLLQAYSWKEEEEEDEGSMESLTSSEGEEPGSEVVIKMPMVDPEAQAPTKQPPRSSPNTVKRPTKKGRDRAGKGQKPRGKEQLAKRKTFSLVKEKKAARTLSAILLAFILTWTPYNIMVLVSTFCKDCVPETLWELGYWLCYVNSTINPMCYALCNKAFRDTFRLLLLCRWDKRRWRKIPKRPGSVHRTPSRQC
CHO-K1 Ca PAM: counter-screen for M1 PAMs: effect in parental CHO-K1 cells; ATP EC20, Fluo-8 calcium fluorescence; 0% at ATP EC20, 100% at ATP max; actives 0.02% (n = 360,000); activation, % at 3 µM; AID 602247;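 active = activation above the run cutoff, the mean activation of all test compounds plus 3 SD, cut at about 40% in these data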;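 note: peak over basal fluorescence ratio in a 140 s read after ATP addition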
M1 antag: human CHRM1 antagonism; CHO-K1 hM1, Fluo-8 calcium fluorescence, ACh EC80 antagonist; AID 588852; inhibition, % at 3 µM; P11229; actives 1.3% (n = 360,000);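 active = percent inhibition above its own plate's cutoff, namely the mean of that plate's compound wells plus 3 SD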;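 note: peak over basal fluorescence ratio during 140 s after agonist addition; 0% = ACh EC80 plus DMSO and 100% = DMSO alone without agonist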
CHO-K1 Ca antag: counter-screen for M1 antagonists: effect in parental CHO-K1 cells | ATP-induced calcium, Fluo-8 fluorescence | inhibition, % at 3 µM | actives 0.6% (n = 360,000) | AID 602250;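 active = inhibition above a per-plate cutoff, the plate's mean sample inhibition plus 3 SD, cut at about 24% in these data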;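 note: 0% = DMSO plus EC80 ATP and 100% = DMSO alone without ATP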
M1 PAM: potentiates human M1 receptor response to acetylcholine; activation, % at 3 µM; actives 0.088% (n = 360,000); CHO-K1 hM1, Fluo-8 calcium fluorescence, ACh EC20; 0% = ACh EC20, 100% = maximal ACh; in the data active = activation above about 19%, passing the limit was not always enough
An asterisk follows results filed as active; ! = a repeat was not active.

SMILES	CHO-K1 Ca ag	M1 ag	CHO-K1 Ca PAM	M1 antag	CHO-K1 Ca antag	M1 PAM
O=C(/C=C/c1ccc(Cl)c([N+](=O)[O-])c1)Nc1cccc(NC(=O)c2ccco2)c1	6.8	-3.5	-13.8	33.8*	28.0*	-22.7
CCCCN1CC(N2CCN(CCN(C)C)CC2)CS1(=O)=O (configuration not stated)	0.4	-5.3	14.2	-8.7	-3.9	10.6
CCCn1c(SCC(=O)N2c3ccccc3CC2C)n[nH]c1=O (configuration not stated)	0.1	-3.2	-7.4	-0.5	2.1	2.7
Cc1ccc(S(=O)(=O)n2c(C)nc3cc(C)ccc32)cc1	0.0	-0.9	3.1	-1.6	-9.8	0.8
O=C(NCCCN1CCCC1)c1ccc2c(c1)N(Cc1ccccc1F)C(=O)c1ccccc1S2=O (configuration not stated)	0.4	-6.0	-8.6	33.3*	1.2	-20.0
COC(=O)[C@]1(C)N[C@H](CN(C)C(=O)C2CCCCC2)[C@@H]2C(=O)N(Cc3ccccc3)C(=O)[C@@H]21	0.6	-2.2	10.6	-11.2	-17.7	6.3
Cc1cc(C)c(CN2CCN(C(=O)Cn3cnc4c(NCc5ccccc5)ncnc43)CC2)c(C)c1	1.1	-0.9	-10.0	0.9	25.2*	0.9
COc1ccccc1COCC(O)CNCCc1ccc(C(F)(F)F)cc1 (configuration not stated)	16.0*	-4.8	11.2	0.4	-12.3	-7.3
NNC(=O)c1sccc1OCc1ccc(F)cc1	1.3	-0.6	10.8	-11.9	-3.0	12.4
CC(C)C(=O)N[C@H]1CCC2C3CC=C4C[C@@H](O)CC[C@]4(C)C3CC[C@@]21C (some centres not stated)	-0.3	-7.0	5.7	-17.3	-4.7	10.8
CN(C)S(=O)(=O)c1ccc(-c2csc(N/N=C/c3ccc(O)cc3)n2)cc1	6.7	-1.0	-9.5	37.3*	15.8	-12.2
Cc1oc(-c2cccs2)nc1CN1CCC(CO)(CCOc2ccccc2)CC1	0.0	-5.1	-16.5	-18.3	11.1	13.5
COc1ccc(CCNCCC(c2ccccc2)c2ccccc2)cc1OC	2.2	-3.4	3.5	30.4	9.8	-24.3
CCN(CC)CCN(C)Cc1nc(C(c2ccccc2)c2ccccc2)no1	0.3	-8.4	6.3	74.7*	-4.8	-29.6
O=C(O)c1cccc(S(=O)(=O)N2CCN(Cc3ccc4c(c3)OCO4)CC2)c1	-0.2	-2.0	-11.2	-7.1	4.1	2.4
NS(=O)(=O)c1ccc(NC(=S)N2CCN(Cc3ccc(Cl)c(Cl)c3)CC2)cc1	19.0*	-12.9	19.0	5.5	2.3	3.2
COc1ccc(-c2cc(C(=O)Nc3cc(OC)cc(C(=O)Nc4cccc(C(F)(F)F)c4)c3)[nH]n2)cc1	0.7	0.7	1.1	41.0*!	3.8	-10.7
Cc1ccc(/C=C2/NC(=O)N(Cc3ccccc3)C2=O)s1	1.6	-1.5	-7.5	10.9	27.4*	-7.1
c1ccc(C(c2ccccc2)N2CCN(C(c3ccccn3)c3nnnn3C3CCCC3)CC2)cc1 (configuration not stated)	-0.1	-5.2	-7.2	6.2	-4.1	-1.6
Cc1nccn1CCc1n[nH]c(=S)n1Cc1ccccc1	1.0	-4.9	13.6	59.8*	-4.1	-21.5
CCS(=O)(=O)N1CCN(S(=O)(=O)c2ccc(Cl)s2)CC1	0.2	-1.9	0.3	37.2*	-1.5	-13.4
CCC[C@@H](CN1CCC[C@H]1CN1C(N)=NC[C@H]1CC(C)C)N1C[C@@H]([C@H](C)CC)N(CCc2ccc(Cl)c(Cl)c2)C1=N	-0.2	-11.1	-10.3	38.4*	4.8	-28.9
CCOC(=O)c1ccc(N2C(=O)CC(N3CCCC(C)C3)C2=O)cc1 (configuration not stated)	1.4	-3.1	8.7	-8.3	-27.7	1.9
Cc1ccc(/C=C/c2onc(C)c2S(=O)(=O)N2CCC(C(=O)N3CCCCC3)CC2)cc1	0.5	-4.4	26.1	-16.9	-10.7	11.7
Cc1cc2ccc3ccccc3c2cc1CN(C)C	1.6	-2.5	-17.4	8.1	1.5	-0.5
SMILES	CHO-K1 Ca ag	M1 ag	CHO-K1 Ca PAM	M1 antag	CHO-K1 Ca antag	M1 PAM
CN(CC(=O)Nc1ccc(F)c(F)c1F)C(=O)CCN1C(=O)C2CCCCC2C1=O (configuration not stated)	0.8	-3.0	19.2	1.0	0.5	0.9
CN(C)CCCN(C(=O)c1ccc2ccccc2c1)c1nc2cc3c(cc2s1)OCO3	3.0	-1.3	-4.0	2.1	-8.2	-0.9
COc1ccc(C(=O)N2CCN(c3ncccn3)CC2)cc1[N+](=O)[O-]	-0.2	-2.4	-12.7	-21.4	8.1	13.5
Cc1ccc(S(=O)(=O)CC2CSc3nnc(C)c(=O)n32)cc1 (configuration not stated)	1.5	-2.8	19.7	-24.0	-17.4	10.7
COc1ccc(C2c3[nH]c4ccccc4c3CCN2C(=O)c2cc3ncccn3n2)c(F)c1 (configuration not stated)	6.7	-1.1	-11.0	19.8	25.8*	-21.9
O=C(c1ccc(S(=O)(=O)Nc2ccccc2F)cc1)N1CCN(c2ccccn2)CC1	3.6	-5.2	-12.7	51.5*	16.2	-26.9
FC(F)Sc1ccc(-n2cc(-c3ccccc3)[n+]3c2CCC3)cc1	0.0	-12.2	-12.9	69.7*	5.2	-26.4
O=C(COC(=O)c1ccc(Br)c(S(=O)(=O)N2CCOCC2)c1)NC1CC1	0.0	0.5	-1.1	-13.1	-6.4	9.7
O=C(c1cccs1)N1C[C@H](n2cc(C3CC3)nn2)[C@@H](O)C[C@@H]1c1ccc(Cl)cc1	1.1	8.6	-2.9	-11.3	-15.6	20.0
CN(C)CCOC1c2ccccc2CCc2ccc3ccccc3c21 (configuration not stated)	4.7	-5.3	21.6	53.0*	-13.5	-23.7
O=C(Nc1ccc(Br)c2ccccc12)c1ccc2ccccc2c1O	18.0*	0.6	-10.0	23.3	14.3	-13.9
COc1ccc(/C=C2\CN(Cc3ccccc3)C/C(=C\c3ccc(OC)cc3)C2=O)cc1	0.3	-4.8	0.9	-8.4	4.2	4.5
N#Cc1ccc(NC(=O)Nc2cccc(C#N)c2)cc1	17.8*	7.1	-21.2	19.9	31.1*	-8.0
Cc1cccc(CN2C(=O)N/C(=C/c3ccc(C)s3)C2=O)c1	1.5	-0.6	11.8	-1.9	-4.4	3.1
CCCNC(=O)Cn1c(=O)/c(=C/c2ccc(-c3ccc([N+](=O)[O-])cc3)o2)s/c1=C\C(=O)C(C)(C)C	32.4*	73.5*	0.6	65.0*	31.1*	-17.9
O=C(C1COc2ccccc2O1)N1CCN(c2ccccc2)CC1 (configuration not stated)	1.5	0.3	4.7	-17.2	52.5*	-0.9
COc1ccc(Cl)cc1S(=O)(=O)n1nnc2ccccc21	0.4	-1.9	0.7	9.5	28.0*	1.7
CCOC(=O)C1CCCN(c2cc(=O)n(-c3ccccc3Cl)c(=O)[nH]2)C1 (configuration not stated)	0.3	29.2*	4.8	-5.1	11.6	-3.7
Cc1ccc(C)c(Cn2nc3c4ccccc4n(Cc4ccccc4)cc-3c2=O)c1	0.3	64.2*	18.8	61.5*	-8.1	-6.8
CC(NC(=O)c1ccc(S(=O)(=O)Nc2ccccc2Cl)cc1)c1ccncc1 (configuration not stated)	1.2	-7.5	18.4	-1.5	-11.4	1.2
Cc1ccc(S(=O)(=O)N(C)C[C@@H]2OCc3cnnn3CCCC(=O)N([C@@H](C)CO)C[C@H]2C)cc1	0.1	10.5	-2.5	-2.4	-10.2	17.2
Cc1ccccc1OC(C)C(=O)Nc1ccc(S(=O)(=O)N2CCCC2)cc1 (configuration not stated)	2.3	-4.5	7.0	88.5*	-8.9	-23.1
